The values below come from the supplement of paper PMC10849652.

Of roughly 8,800 targets only a part is listed; those with a hit were picked by preference. About 0.5% of all pairs of compound and target were hits.

Chain of UniProt Q9NPI6 (Q9NPI6 whole entry, looked up): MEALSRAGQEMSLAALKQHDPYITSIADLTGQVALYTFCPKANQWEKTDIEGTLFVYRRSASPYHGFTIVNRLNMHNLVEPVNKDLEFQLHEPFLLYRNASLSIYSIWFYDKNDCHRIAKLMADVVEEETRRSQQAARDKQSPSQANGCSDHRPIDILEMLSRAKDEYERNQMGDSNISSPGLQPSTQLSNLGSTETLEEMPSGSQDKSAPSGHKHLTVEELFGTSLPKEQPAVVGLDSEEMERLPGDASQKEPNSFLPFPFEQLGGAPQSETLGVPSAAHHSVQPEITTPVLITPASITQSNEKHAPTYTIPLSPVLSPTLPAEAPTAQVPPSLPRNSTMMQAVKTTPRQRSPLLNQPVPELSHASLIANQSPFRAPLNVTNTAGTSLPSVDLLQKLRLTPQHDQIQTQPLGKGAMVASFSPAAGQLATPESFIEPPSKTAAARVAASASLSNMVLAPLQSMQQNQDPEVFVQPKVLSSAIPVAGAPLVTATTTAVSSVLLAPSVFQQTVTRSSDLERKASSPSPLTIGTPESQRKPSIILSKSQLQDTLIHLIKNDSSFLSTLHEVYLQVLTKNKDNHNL
Chain of UniProt Q9H9E3 (Q9H9E3 whole entry, looked up): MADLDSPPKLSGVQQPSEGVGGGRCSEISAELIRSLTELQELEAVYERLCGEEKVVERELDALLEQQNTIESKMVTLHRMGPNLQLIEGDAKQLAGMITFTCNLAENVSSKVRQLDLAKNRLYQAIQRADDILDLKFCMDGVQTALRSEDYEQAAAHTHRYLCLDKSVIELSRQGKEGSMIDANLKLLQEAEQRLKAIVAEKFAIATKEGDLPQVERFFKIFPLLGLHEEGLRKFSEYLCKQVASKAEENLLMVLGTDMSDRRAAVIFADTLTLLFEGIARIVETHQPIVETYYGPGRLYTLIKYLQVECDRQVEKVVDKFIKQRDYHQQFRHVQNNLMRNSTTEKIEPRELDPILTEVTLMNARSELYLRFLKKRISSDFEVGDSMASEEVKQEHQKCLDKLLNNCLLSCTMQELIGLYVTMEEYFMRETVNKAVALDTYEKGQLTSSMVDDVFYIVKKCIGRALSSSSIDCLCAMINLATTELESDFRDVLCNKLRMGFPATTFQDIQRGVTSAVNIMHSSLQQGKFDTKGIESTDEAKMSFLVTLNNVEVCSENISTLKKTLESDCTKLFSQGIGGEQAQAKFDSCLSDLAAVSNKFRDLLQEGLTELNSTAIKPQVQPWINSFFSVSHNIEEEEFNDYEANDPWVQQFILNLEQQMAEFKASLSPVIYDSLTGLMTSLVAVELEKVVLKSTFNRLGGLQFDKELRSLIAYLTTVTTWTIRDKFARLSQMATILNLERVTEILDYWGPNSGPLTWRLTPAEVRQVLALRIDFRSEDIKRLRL
Chain of UniProt O95628 (O95628 whole entry, looked up): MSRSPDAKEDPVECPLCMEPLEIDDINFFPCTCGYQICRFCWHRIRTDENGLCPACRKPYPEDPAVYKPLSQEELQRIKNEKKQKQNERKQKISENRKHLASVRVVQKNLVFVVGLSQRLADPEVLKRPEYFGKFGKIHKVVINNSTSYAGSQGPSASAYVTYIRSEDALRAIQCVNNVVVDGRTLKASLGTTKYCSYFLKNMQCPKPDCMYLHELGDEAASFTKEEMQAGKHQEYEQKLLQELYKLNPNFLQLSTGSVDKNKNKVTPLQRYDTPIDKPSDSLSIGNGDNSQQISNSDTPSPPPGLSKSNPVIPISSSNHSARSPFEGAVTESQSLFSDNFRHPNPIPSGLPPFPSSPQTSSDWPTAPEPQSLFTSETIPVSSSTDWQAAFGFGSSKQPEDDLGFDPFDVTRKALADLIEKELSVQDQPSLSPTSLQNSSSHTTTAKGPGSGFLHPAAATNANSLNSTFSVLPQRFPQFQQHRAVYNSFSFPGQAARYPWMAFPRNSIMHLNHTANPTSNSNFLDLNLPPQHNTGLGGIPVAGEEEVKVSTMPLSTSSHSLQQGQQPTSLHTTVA
Chain of UniProt Q9Y315 (Q9Y315 whole entry, looked up): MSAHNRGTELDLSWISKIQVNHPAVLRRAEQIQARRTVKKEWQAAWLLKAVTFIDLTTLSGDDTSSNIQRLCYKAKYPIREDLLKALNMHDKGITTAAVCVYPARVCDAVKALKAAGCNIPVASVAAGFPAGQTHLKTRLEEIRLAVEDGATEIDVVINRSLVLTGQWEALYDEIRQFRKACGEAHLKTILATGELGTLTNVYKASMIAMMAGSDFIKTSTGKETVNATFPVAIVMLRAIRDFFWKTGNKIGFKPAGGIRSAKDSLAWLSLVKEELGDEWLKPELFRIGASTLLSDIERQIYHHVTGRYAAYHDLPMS
Chain of UniProt Q5RI15 (Q5RI15 whole entry, looked up): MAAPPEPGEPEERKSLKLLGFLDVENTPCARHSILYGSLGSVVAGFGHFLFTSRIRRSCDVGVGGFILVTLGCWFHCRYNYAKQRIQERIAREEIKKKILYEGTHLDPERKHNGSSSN
Chain of UniProt P09622 (P09622 whole entry, looked up): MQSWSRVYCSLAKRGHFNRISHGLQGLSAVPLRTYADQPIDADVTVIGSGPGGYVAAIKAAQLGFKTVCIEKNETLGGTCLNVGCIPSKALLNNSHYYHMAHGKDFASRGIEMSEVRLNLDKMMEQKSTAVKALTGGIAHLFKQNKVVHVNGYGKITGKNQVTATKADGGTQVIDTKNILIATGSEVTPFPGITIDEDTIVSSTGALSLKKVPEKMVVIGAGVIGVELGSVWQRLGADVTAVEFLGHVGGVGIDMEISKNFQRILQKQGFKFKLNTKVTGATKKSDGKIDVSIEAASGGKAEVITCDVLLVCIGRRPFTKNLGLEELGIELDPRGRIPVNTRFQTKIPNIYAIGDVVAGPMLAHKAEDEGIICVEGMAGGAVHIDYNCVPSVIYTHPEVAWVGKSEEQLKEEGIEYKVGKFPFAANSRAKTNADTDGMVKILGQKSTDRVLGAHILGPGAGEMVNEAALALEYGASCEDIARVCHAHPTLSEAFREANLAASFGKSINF
Chain of UniProt Q9Y6M4 (Q9Y6M4 whole entry, looked up): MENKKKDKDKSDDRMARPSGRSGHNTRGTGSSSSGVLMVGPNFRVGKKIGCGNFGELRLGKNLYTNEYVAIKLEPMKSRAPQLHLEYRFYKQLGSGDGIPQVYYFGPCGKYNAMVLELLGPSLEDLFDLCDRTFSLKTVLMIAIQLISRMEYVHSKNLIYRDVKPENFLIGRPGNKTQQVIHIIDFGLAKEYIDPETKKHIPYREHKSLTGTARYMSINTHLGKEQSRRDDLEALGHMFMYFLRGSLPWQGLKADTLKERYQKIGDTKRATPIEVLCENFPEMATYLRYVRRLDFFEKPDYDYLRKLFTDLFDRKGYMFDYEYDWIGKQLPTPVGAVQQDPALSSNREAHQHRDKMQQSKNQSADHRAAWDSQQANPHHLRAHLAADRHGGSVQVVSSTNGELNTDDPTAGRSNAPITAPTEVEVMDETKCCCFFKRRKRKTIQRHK
Chain of UniProt Q92796 (Q92796 whole entry, looked up): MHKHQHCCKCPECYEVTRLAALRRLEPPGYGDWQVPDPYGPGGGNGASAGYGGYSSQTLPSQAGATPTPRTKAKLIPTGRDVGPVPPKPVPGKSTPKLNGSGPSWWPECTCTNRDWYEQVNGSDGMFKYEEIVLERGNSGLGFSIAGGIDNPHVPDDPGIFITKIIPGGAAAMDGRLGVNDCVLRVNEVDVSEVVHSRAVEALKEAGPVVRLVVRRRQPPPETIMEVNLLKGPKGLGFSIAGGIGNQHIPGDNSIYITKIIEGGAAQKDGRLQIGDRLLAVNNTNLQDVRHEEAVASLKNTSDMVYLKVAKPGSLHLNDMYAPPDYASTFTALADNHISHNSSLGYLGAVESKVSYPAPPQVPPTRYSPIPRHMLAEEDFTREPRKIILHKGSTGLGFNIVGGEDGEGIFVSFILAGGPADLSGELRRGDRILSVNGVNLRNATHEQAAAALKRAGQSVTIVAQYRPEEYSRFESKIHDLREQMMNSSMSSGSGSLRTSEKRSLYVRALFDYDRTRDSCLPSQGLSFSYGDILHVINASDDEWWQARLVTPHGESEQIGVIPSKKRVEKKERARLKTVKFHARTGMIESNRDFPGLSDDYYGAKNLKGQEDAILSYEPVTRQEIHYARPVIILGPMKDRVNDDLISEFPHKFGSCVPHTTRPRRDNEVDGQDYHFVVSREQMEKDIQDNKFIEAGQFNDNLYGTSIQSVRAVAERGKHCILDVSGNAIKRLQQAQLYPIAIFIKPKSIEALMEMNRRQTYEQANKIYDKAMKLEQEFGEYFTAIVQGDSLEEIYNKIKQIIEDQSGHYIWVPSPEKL
Chain of UniProt P61923 (P61923 whole entry, looked up): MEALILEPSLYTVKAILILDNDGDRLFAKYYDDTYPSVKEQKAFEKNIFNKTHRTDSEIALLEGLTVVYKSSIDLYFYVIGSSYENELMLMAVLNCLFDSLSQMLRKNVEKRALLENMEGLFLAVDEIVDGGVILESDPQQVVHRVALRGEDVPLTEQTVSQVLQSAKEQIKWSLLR
Chain of UniProt P17812 (P17812 whole entry, looked up): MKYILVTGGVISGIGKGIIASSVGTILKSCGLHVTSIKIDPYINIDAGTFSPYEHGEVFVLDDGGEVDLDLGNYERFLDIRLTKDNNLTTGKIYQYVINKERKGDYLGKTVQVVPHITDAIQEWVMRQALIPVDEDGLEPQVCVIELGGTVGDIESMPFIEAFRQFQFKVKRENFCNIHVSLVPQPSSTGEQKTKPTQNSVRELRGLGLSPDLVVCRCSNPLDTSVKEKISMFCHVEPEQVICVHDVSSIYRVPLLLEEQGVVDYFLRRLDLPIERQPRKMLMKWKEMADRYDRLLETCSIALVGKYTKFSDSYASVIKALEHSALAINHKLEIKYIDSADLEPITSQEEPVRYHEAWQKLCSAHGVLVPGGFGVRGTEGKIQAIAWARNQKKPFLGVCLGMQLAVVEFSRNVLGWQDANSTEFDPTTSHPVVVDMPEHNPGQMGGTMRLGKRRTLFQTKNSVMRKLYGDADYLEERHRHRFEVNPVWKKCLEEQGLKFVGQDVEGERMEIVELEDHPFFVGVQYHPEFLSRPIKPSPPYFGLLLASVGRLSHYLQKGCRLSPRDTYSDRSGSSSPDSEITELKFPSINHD

Compound in the first experiment: Cc1sc2c(c1C)C(c1ccc(Cl)cc1)=N[C@@H](CC(=O)OC(C)(C)C)c1nnc(C)n1-2
The experiment can be described thus: log2 fold change, soluble protein after heating vs DMSO (PISA); higher = thermal stabilisation; K562 lysate, 10 uM; active = over 0.2 and 3.5 SD of the protein, either way, in both replicates (recomputed). A digest of the protocol: (§1)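 K562 pellets were dounce-homogenised in PBS pH 7.4 with 1 mM MgCl2, and the crude extract at 1 mg/mL protein was treated with 10 μM compound for 30 min. Aliquots were heated for 3 min across 48°C-58°C, pooled, and brought to 0.5% NP-40 at 4°C; soluble protein was the supernatant after 21,000xg for 90 min. Soluble protein was quantified by TMTpro 16plex LC-MS/MS with channel sums equalised, and reported as log2 fold change in thermal stability against DMSO controls, with values from duplicates.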
With CSNK2A2 (UniProt P19784), the log2 fold change is 0.038 (inactive).

In the case of CIAO2A (UniProt Q9H5X1), the log2 fold change was -0.032 (inactive).

With CSNK1G3 (UniProt Q9Y6M4), the log2 fold change was 0.006 (inactive).

On to DDX39A (UniProt O00148), for which the log2 fold change is -0.016 (inactive).

As to CIP2A (UniProt Q8TCG1), the log2 fold change was -0.021 (inactive).

Regarding COG4 (UniProt Q9H9E3), the log2 fold change is -0.036 (inactive).

In the case of DERA (UniProt Q9Y315), the log2 fold change was 0.061 (inactive).

In the case of DAZAP1 (UniProt Q96EP5), the log2 fold change was 0.088 (inactive).

Take COPZ1 isoform 4 (UniProt P61923): the log2 fold change was 0.057 (inactive).

With DBF4 (UniProt Q9UBU7), the log2 fold change was 0.113 (inactive).

Compound in a further experiment: c1ccc([C@@H]2C[C@H]2NC2CCNCC2)cc1
The experiment is described as above. A digest of the protocol: as §1
Consider DCP1A (UniProt Q9NPI6), for which the log2 fold change is -0.026 (inactive).

For DPH5 isoform 5 (UniProt Q9H2P9), the log2 fold change is -0.118 (inactive).

Take CLUH, A0A494C0R8: the log2 fold change is 0.132 (inactive).

On to CLIC2 (UniProt O15247), for which the log2 fold change was 0.029 (inactive).

CNOT4 isoform 9 (UniProt O95628): the log2 fold change is -0.551 (inactive).

DLG3 isoform 2 (UniProt Q92796): the log2 fold change was 0.048 (inactive).

In the case of DNAJC1 (UniProt Q96KC8), the log2 fold change was 0.021 (inactive).

In the case of COX20 isoform 2 (UniProt Q5RI15), the log2 fold change is 0.23 (inactive).

On to CTPS1 (UniProt P17812), for which the log2 fold change is 0.023 (inactive).

On to DLD (UniProt P09622), for which the log2 fold change is -0.076 (inactive).

Take DCP2 (UniProt Q8IU60): the log2 fold change was 0.048 (inactive).

In the case of CLPB isoform 2 (UniProt Q9H078), the log2 fold change was 0.079 (inactive).

Take CHURC1 isoform 2 (UniProt Q8WUH1): the log2 fold change was -0.063 (inactive).
